According to the supplement of paper PMC8047044:
Counter-ions that a name gives are not always drawn.

Test system: Neuro-2a
Experiment: neurite formation score, plate-normalized to DMSO control mean 5.04 (score (0-8 scale)); higher = more or longer neurites
Conditions: 0.1 µM
Description: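 Neuro-2a mouse neuroblastoma cells in PLL-coated 96-well plates were pre-treated for 1 h in DMEM(+) with each kinase inhibitor at 0.1 µM, then switched to serum-free DMEM(-) with inhibitor to induce neurite outgrowth and fixed about 2-3 h later. Three blinded observers scored neurite formation from 0 (no neurites) to 8 (long neurites on almost all cells).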

**Q.** Which neurite formation score does the source give for CNC(=O)c1ccccc1Nc1nc(Nc2ccc(N3CCOCC3)cc2OC)ncc1Cl here?
**A.** 4.58

**Q.** With CN(C)CCSSCCNC(=O)C1CCN(C(=O)CSc2ccc(Cl)cc2)CC1 as the compound, how does the neurite formation score read?
**A.** 4.58

**Q.** With CNC(=O)c1cc(Oc2ccc(NC(=O)Nc3cc(C(C)(C)C)nn3-c3ccc4ncccc4c3)c(F)c2)ccn1 [DCC-2036 (Rebastinib)] as the compound, how does the neurite formation score read?
**A.** 3.92

**Q.** COc1cc2nccc(Oc3ccc(NC(=O)C4(C(=O)Nc5ccc(F)cc5)CC4)cc3)c2cc1OC was tested. Which neurite formation score did it give?
**A.** 4.38

**Q.** NC(=O)c1ccc(N(C(N)=O)c2c(F)cccc2F)nc1-c1ccc(F)cc1F was tested. Which neurite formation score did it give?
**A.** 4.58

**Q.** How did the neurite formation score turn out when CCn1c(N)c(C(=O)NC)c(=O)c2ccc(C#CC(C)(O)COC)nc21 (stereo not given) was run?
**A.** 4.42

**Q.** How did the neurite formation score turn out when CC(C)(CCCCCC(O)CCCCCC(C)(C)C(=O)O)C(=O)O was run?
**A.** 0.0903

**Q.** For CC(C)NC[C@@H](C(=O)N1CCN(c2ncnc3c2[C@H](C)C[C@H]3O)CC1)c1ccc(Cl)cc1, which neurite formation score is on record?
**A.** 5.04

**Q.** How did the neurite formation score turn out when CC(C)n1nc(-c2cc3cc(O)ccc3[nH]2)c2c(N)ncnc21 was run?
**A.** 4.76

**Q.** How did the neurite formation score turn out when C=CC(=O)Nc1cccc(Nc2nc(Nc3ccc(N4CCN(C(C)=O)CC4)cc3OC)ncc2C(F)(F)F)c1 was run?
**A.** 3.71

**Q.** How did the neurite formation score turn out when CCCCCCCCc1ccc(CCC(N)(CO)CO)cc1 [Fingolimod (FTY720)] was run?
**A.** 4.25

**Q.** Cc1cc(Nc2cc(CN3CCOCC3)c3nc(C)c(Cc4ccc(Cl)cc4F)n3n2)n[nH]1 was tested. Which neurite formation score did it give?
**A.** 5.25

**Q.** How did the neurite formation score turn out when COc1cc(Nc2ncc(F)c(Nc3ccc4c(n3)NC(=O)C(C)(C)O4)n2)cc(OC)c1OC [R406 (free base)] was run?
**A.** 5.21

**Q.** Which neurite formation score does the source give for C[C@@H](Oc1ccc2[nH]nc(/C=C/c3cnn(CCO)c3)c2c1)c1c(Cl)cncc1Cl here?
**A.** 4.92

**Q.** COc1cc(Nc2c(C#N)cnc3cc(OCCCN4CCN(C)CC4)c(OC)cc23)c(Cl)cc1Cl [Bosutinib (SKI-606)] was tested. Which neurite formation score did it give?
**A.** 2.71

**Q.** For CN(C)C/C=C/C(=O)Nc1cc2c(Nc3ccc(F)c(Cl)c3)ncnc2cc1O[C@H]1CCOC1 [Afatinib (BIBW2992)], which neurite formation score is on record?
**A.** 4.54

**Q.** For COc1ccc(CNc2nc(N(CCO)CCO)nc3c2ncn3C(C)C)cc1, which neurite formation score is on record?
**A.** 4.04

**Q.** With COc1cc(Nc2ncc3c(n2)-c2ccc(Cl)cc2C(c2c(F)cccc2OC)=NC3)ccc1C(=O)O [MLN8237 (Alisertib)] as the compound, how does the neurite formation score read?
**A.** 4.58

**Q.** For O=S(=O)(c1cccc2c(O)nccc12)N1CCCNCC1 [Hydroxyfasudil hydrochloride], which neurite formation score is on record?
**A.** 2.09

**Q.** With CC(C)(C)Cn1c(N)nc2ccc(-c3[nH]c(C(C)(C)C)nc3-c3ccc(F)cc3)nc21 as the compound, how does the neurite formation score read?
**A.** 5.54

**Q.** How did the neurite formation score turn out when O=C(Nc1ccc2[nH]nc(-c3ccncc3)c2c1)[C@@H]1CCN(CC(=O)N2CCN(c3ccc(-c4ncccn4)cc3)CC2)C1 was run?
**A.** 5.09

**Q.** How did the neurite formation score turn out when O=C(NOCC(O)CO)c1cc(Br)c(F)c(F)c1Nc1ccc(I)cc1F (stereo not given) was run?
**A.** 4.88

**Q.** How did the neurite formation score turn out when CNC(=O)c1ccc(C)c(-n2c(C)cc(OCc3ccc(F)cc3F)c(Br)c2=O)c1 was run?
**A.** 2.21

**Q.** With CCC[C@H](NC(=O)/C(C#N)=C/c1cccc(Br)n1)c1ccccc1 as the compound, how does the neurite formation score read?
**A.** 4.21

**Q.** Which neurite formation score does the source give for Cc1ccc(NC(=O)c2cccc(C(C)(C)C#N)c2)cc1Nc1ccc2ncn(C)c(=O)c2c1 here?
**A.** 4.88

**Q.** With CNC(=O)c1cc(Oc2ccc(NC(=O)Nc3ccc(Cl)c(C(F)(F)F)c3)c(F)c2)ccn1 [Regorafenib hydrochloride] as the compound, how does the neurite formation score read?
**A.** 4.92

**Q.** How did the neurite formation score turn out when CC1(COc2ccc3c(c2)ncn3-c2ccc3cccc(N4CCC(N)CC4)c3n2)COC1 was run?
**A.** 4.21

**Q.** Which neurite formation score does the source give for Nc1ncnc2n[nH]c(Nc3ccc(F)cc3)c12 here?
**A.** 5.08

**Q.** For O=C(c1cccc(Cl)c1F)N1CCN(Cc2cccc(Nc3nccs3)n2)CC1, which neurite formation score is on record?
**A.** 1.42

**Q.** Which neurite formation score does the source give for COc1ccc2c(c1)c(C1=C(c3c[nH]c4ccccc34)C(=O)NC1=O)cn2CCCN(C)C here?
**A.** 5.54

**Q.** How did the neurite formation score turn out when Cc1cc(C)c(/C=C2\C(=O)Nc3ccccc32)[nH]1 [Semaxanib (SU5416)] was run?
**A.** 5.42

**Q.** With Cc1ccc(NC(=O)c2ccc(CN3CCN(C)CC3)cc2)cc1Nc1nc(-c2cccnc2)cs1 [Masitinib (AB1010)] as the compound, how does the neurite formation score read?
**A.** 4.38

**Q.** Which neurite formation score does the source give for Cc1cc(C(=O)NOCCO)c(Nc2ccc(I)cc2F)n(C)c1=O here?
**A.** 3.92

**Q.** How did the neurite formation score turn out when CS(=O)(=O)c1cccc(CNc2nc(Nc3ccc4c(c3)CCC(=O)N4)ncc2C(F)(F)F)c1 was run?
**A.** 5.09

**Q.** Which neurite formation score does the source give for Nc1ccc(C(=O)Nc2cccc(-c3nc(N4CCOCC4)c4oc5ncccc5c4n3)c2)cn1 here?
**A.** 4.42

**Q.** For Cc1nc(N)sc1-c1ccnc(Nc2ccc(N3CCOCC3)cc2)n1, which neurite formation score is on record?
**A.** 4.58

**Q.** With CCCCCCCCCCCC(=O)OCC(CO)OC(=O)CCCCCCCCCCC (stereo not given) [1,2-Dilauroyl-sn-glycerol] as the compound, how does the neurite formation score read?
**A.** 5.08

**Q.** Which neurite formation score does the source give for Cc1nc(NC(=O)N2CCC[C@H]2C(N)=O)sc1-c1ccnc(C(C)(C)C(F)(F)F)c1 here?
**A.** 5.21

**Q.** For c1nc2c(NC3CCCCC3)nc(Nc3ccc(N4CCOCC4)cc3)nc2[nH]1 [Reversine], which neurite formation score is on record?
**A.** 4.92

**Q.** Which neurite formation score does the source give for CCN1CCN(Cc2ccc(Nc3ncc(F)c(-c4cc(F)c5nc(C)n(C(C)C)c5c4)n3)nc2)CC1 here?
**A.** 3.04
